Source: PubChem BioAssay (NCATS)
A number with no mark means an inactive call. Inconclusive results are not listed. A call without a number means that no potency is given here. Activity calls are given as the source filed them. Unless noted, calls follow the shape of the dose curve; as a rule, active = well fitted curve in the direction sought with a large enough effect; inconclusive = small, poorly fitted or top-dose-only effect, or another doubt; inactive = no such curve, though single readings can be large; an effect the other way counts as inactive or inconclusive.

Assays:
[1] = UWB1.289 Cancer Cell Toxicity qHTS against the NCATS CANVASS Library (AID 1347347); also: nearly all actives have a fitted effect of over 60% in size; also: potency is read from the fitted curve at half-maximal effect
Procedure, shortened: (§1)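 In this cytotoxicity screen, 1000 cells per well rested 4 hours, then received compound (11 concentrations) for a 72-hour incubation; an ATP-dependent luminescent signal (CellTiter-Glo) was the endpoint.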

[2] = Panc-1005 Cancer Cell Toxicity qHTS against the NCATS CANVASS Library (AID 1347349); also: nearly all actives have a fitted effect of over 60% in size; also: potency is read from the fitted curve at half-maximal effect
Procedure, shortened: as §1

[3] = UWB1.289-WTBRCA1 Cancer Cell Toxicity qHTS against the NCATS CANVASS Library (AID 1347354); also: potency is read from the fitted curve at half-maximal effect
Procedure, shortened: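 Cells at 1000/well were given compound 4 h after plating in an 11-point series. Viability was read by CellTiter-Glo luminescence after 72 h at 37 degrees C.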

[4] = tested on: Zika virus NS2B-NS3 protease (linked construct); assay: Primary screen NINDS Rhodamine qHTS for Zika virus inhibitors (AID 1347160); also: nearly all actives have a fitted effect of over 55% in size; also: potency is read from the fitted curve at half-maximal effect
Procedure, shortened: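 In 10 mM Tris-HCl pH 8.0 containing 0.01% Tween 20, linked NS2B-NS3 protease (25 nM final) is exposed to test compounds for 15 min. Cleavage of 1.5 microM Rhodamine110 substrate is tracked by fluorescence over 15 min.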

[5] = qHTS for Antimalaria activity screened against the NCATS CANVASS Library (AID 1347380); also: nearly all actives have a fitted effect of over 40% in size; also: potency is read from the fitted curve at half-maximal effect
Procedure, shortened: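 Red blood cells infected with P. falciparum Dd2 (2.5% hematocrit final, 0.3% parasitemia) were exposed to compounds in an 11-point qHTS series for 72 hr at 37C under 5% O2 and 5% CO2. Lysis buffer with SYBR Green was then added for 18 hr, and fluorescence was read at 485/535 nm.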

[6] = biological target: Glucocorticoid receptor (Homo sapiens) (UniProt P04150); assay: GR-EFC Redistribution (AID 451; calls by dose curve; also: potency is read from the fitted curve at half-maximal effect); settings: CHO-K1 GR-EFC translocation, beta-gal luminescence, 2 h
Procedure, shortened: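 CHO-K1 cells expressing nuclear EA and GR-ED fragments of b-gal; compounds titrated up to 46 uM final, 2 h at 37 C. GR nuclear translocation read as complemented b-gal luminescence after 1 h RT detection.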

[7] = biological target: Mitogen-activated protein kinase 10 (Mus musculus) (UniProt Q61831); assay: JNK3 AlphaScreen Assay (AID 530; active = well fitted curve in either direction with a large enough effect, not every such curve was filed as active;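 also: kinase came from lysate of stimulated human HepG2 cells; signal reports phosphorylation of biotinylated GST-cJun 1-79 at Ser73 with 10 µM ATP; series mostly up to about 57 µM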)
Procedure, shortened: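 Pre-activated (IL-1β/TNFα) JNK3 in HepG2 lysates phosphorylates biotin-GST-cJun(1-79), 10 uM ATP; anti-phospho-cJun(Ser73) AlphaScreen read at room temperature, pH 7.6 Tris buffer. Compounds pre-incubated 15 min as titrations.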

[8] = biological target: 3',5'-cyclic-AMP phosphodiesterase 4B (Homo sapiens) (UniProt Q07343); assay: qHTS Assay for Inhibitors of PDE-IV (AID 607; active = well fitted activation curve with a large enough effect in the main read-out, with a control signal flat, not every such curve was filed as active)
Procedure, shortened: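 Cell-based read-out of cAMP via a modified cyclic nucleotide-gated channel and membrane potential dye (535/590 nm) in HEK293 cells expressing PDE4 endogenously. Compounds tested up to 22.9 uM final; 100 uM RO 20-1724 reference.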

[9] = tested on: Zika virus NS2B-NS3 protease (linked); assay: 384 well plate NINDS AMC confirmatory qHTS for Zika virus inhibitors (AID 1347163);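 also: linked protease at 5 30 or 60 nM final depending on run; fluorescence of AMC released from Ac-VKTGKR-AMC peptide cleaved by the protease; top concentration of the series differs between compounds; nearly all actives have a fitted effect of over 50% in size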
Procedure, shortened: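 Linked NS2B-NS3 protease (final 5 nM, 30 nM or 60 nM) was preincubated with compounds (final up to 1 mM) for ~15 minutes. Ac-VKTGKR-AMC substrate (final 30 microM) then reacted for 25 minutes at room temperature in the dark. Fluorescence (ex 355/em 460 nm) was normalized to no-enzyme and no-inhibitor controls.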

Sequence of 3',5'-cyclic-AMP phosphodiesterase 4B (Homo sapiens) (Q07343 whole entry, looked up): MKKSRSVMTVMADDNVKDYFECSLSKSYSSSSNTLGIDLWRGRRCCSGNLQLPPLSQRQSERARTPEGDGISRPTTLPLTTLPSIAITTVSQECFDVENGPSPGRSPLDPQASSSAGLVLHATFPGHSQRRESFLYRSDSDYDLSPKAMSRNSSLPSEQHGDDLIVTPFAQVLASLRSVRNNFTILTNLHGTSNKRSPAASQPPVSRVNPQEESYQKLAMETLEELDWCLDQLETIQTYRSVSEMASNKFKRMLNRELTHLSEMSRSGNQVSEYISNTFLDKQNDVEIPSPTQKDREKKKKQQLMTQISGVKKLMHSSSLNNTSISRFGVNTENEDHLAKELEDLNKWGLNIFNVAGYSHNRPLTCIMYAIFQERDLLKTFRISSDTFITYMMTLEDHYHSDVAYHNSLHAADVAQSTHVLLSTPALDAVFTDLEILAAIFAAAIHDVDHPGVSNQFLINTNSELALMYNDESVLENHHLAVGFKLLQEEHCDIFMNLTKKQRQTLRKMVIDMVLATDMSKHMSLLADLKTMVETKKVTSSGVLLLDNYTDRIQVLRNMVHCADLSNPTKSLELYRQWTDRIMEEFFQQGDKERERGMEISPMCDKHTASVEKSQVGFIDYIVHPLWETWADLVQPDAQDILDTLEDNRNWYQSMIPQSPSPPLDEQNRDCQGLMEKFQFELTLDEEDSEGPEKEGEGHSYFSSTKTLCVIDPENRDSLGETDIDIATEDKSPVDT
Sequence of Glucocorticoid receptor (Homo sapiens) (P04150 whole entry, looked up, the tested form may be a part): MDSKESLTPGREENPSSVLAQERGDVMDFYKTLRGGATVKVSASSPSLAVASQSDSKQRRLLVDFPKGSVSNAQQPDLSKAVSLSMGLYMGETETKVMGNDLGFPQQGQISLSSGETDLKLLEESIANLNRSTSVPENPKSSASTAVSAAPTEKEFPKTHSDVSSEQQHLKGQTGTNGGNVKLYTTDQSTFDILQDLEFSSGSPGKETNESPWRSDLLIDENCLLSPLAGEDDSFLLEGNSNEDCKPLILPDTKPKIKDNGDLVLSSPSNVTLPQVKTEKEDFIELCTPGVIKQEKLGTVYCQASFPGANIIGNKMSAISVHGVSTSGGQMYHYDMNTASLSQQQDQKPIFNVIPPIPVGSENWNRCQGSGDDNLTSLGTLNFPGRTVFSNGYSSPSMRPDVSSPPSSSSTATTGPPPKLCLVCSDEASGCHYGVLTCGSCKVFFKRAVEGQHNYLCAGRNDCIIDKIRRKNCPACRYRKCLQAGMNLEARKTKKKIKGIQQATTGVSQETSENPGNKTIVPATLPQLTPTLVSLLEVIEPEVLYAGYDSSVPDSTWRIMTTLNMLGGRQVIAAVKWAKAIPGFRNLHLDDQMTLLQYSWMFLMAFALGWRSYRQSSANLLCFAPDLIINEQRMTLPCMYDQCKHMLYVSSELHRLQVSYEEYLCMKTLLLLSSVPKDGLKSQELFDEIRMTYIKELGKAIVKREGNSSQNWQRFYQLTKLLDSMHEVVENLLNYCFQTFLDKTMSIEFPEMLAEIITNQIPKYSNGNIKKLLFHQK

Compound: C[N+](C)(C)CCc1c[nH]c2ccccc12
- Potency [1]: inactive
- Potency [2]: inactive
- Potency [3]: inactive

Compound: CC[C@H]1CN2CCc3c([nH]c4cccc(OC)c34)[C@@H]2C[C@@H]1/C(=C\OC)C(=O)OC
- Potency [4]: 24.7 µM (active)
- Potency [3]: inactive
- Potency [5]: inactive

Compound: CCCC[C@@H]1CC[C@H]2CCCC(CCCO)N12 (stereo partly drawn)
- Potency [2]: inactive
- Potency [3]: inactive
- Potency [5]: 0.0106 µM (active)

Compound: CCCC[C@@H](C)/C=C1/CN2CCC[C@H]2[C@@](C)(O)[C@@H]1O
- Potency [2]: inactive
- Potency [3]: inactive
- Potency [5]: inactive

Compound: CN(C)[C@@H]1C(=O)C(C(N)=O)=C(O)[C@]2(O)C(=O)C3=C(O)c4c(O)cccc4[C@@](C)(O)[C@@H]3C[C@@H]12
- Potency [6]: > 46 µM
- outcome [7]: inactive
- Potency [8]: inactive
- Potency [9]: inactive

Compound: C/C=C(\C)C(=O)O[C@@H]1[C@@H](O)[C@@H]2O[C@H]3[C@H](O[C@@H](CCCCC)CCCCCCC(=O)CCC(=O)OC[C@@H](O2)[C@H]1OC(=O)/C=C/c1ccccc1)O[C@H](C)[C@H](OC(C)=O)[C@@H]3O
- Potency [1]: 0.594 µM (active)
- Potency [2]: 0.0335 µM (active)
- Potency [3]: inactive
- Potency [5]: 0.0375 µM (active)

Compound: C/C=C1/CN2CC[C@@]34c5ccccc5N(C)[C@@H]3[C@@H]2C[C@@H]1[C@H]4C(=O)OC
- Potency [3]: inactive
- Potency [5]: inactive

Compound: C=C(C)[C@H]1C(=O)c2c3c(cc4c5c(n1c24)[C@@]1(C)[C@@H](CC[C@H]2[C@](C)(/C=C/C=C(\C)C(=O)O)[C@@H](O)CC[C@@]21C)C5)C1=CC(C)(C)OC(C)(C)[C@H]1[C@@H]3O
- Potency [4]: 2.2 µM (active)
- Potency [1]: 11.8 µM (active)
- Potency [2]: 8.41 µM (active)
- Potency [3]: 18.8 µM (active)
- Potency [5]: 7.47 µM (active)

Compound: C[C@]12CC(O)C3[C@@H](CC[C@@H]4C[C@@H](O)CC[C@]34CO)[C@@]1(O)CC[C@@H]2C1=CC(=O)OC1 (stereo partly drawn)
- Potency [1]: 4.2 µM (active)
- Potency [5]: inactive

Compound: C[C@]12CC(O)C3[C@@H](CCC4C[C@@H](O)CC[C@@]43CO)[C@@]1(O)CC[C@@H]2C1=CC(=O)OC1 (stereo partly drawn)
- Potency [4]: 44 µM (active)
- Potency [1]: 13.3 µM (active)
- Potency [5]: inactive

Compound: CO[C@@H](/C=C/CC/C=C/C(=O)O)[C@@H](O)[C@H](C)/C=C(\C)[C@H](O)[C@H](C)C(=O)CCCC1CC(=O)NC(=O)C1
- Potency [1]: inactive
- Potency [2]: inactive
- Potency [3]: inactive

Compound: CCCCC1CC[C@H]2CCCC(CCC)N12 (stereo partly drawn)
- Potency [4]: inactive
- Potency [2]: inactive
- Potency [3]: inactive
- Potency [5]: inactive

Compound: CC(C)CC1C(=O)O[C@H](C(C)C)C(=O)N(C)C(CC(C)C)C(=O)O[C@@H](C(C)C)C(=O)N(C)C(CC(C)C)C(=O)O[C@H](C(C)C)C(=O)N(C)C(CC(C)C)C(=O)O[C@@H](C(C)C)C(=O)N1C (stereo partly drawn)
- Potency [4]: 4.4 µM (active)
- Potency [2]: 6.68 µM (active)
- Potency [5]: 0.747 µM (active)

Compound: CO[C@H]1[C@H](O[C@H]2CC[C@]3(C=O)[C@H]4CC[C@]5(C)[C@@H](C6=CC(=O)OC6)CC[C@]5(O)[C@@H]4CC[C@]3(O)C2)O[C@H](C)[C@H](O)[C@@H]1OC
- Potency [5]: inactive

Compound: C/C=C1/CN2CC[C@]34C(=C(C(=O)OC)[C@H]1C[C@H]23)Nc1ccccc14
- Potency [4]: inactive
- Potency [1]: inactive
- Potency [3]: inactive
- Potency [5]: inactive

Compound: C=C[C@]12C=CCN3CC[C@@]4(c5ccccc5NC(=O)[C@@H]4C1)[C@@H]32
- Potency [1]: inactive
- Potency [2]: inactive
- Potency [3]: inactive

Compound: C/C(=C\[C@H](C)C(=O)C[C@H](O)CC1CC(=O)NC(=O)C1)[C@@H]1OC(=O)/C=C/CC/C=C/C=C/[C@@H]1C
- Potency [4]: 44 µM (active)
- Potency [1]: 0.118 µM (active)
- Potency [2]: 0.0668 µM (active)
- Potency [5]: 0.941 µM (active)

Compound: C1=C2CCCN[C@H]2C2CC1[C@H]1CCCCN1C2 (stereo partly drawn)
- Potency [1]: inactive
- Potency [2]: inactive
- Potency [3]: inactive
- Potency [5]: inactive
